# Reference: PubChem BioAssay (NCATS)
# Records with an inconclusive call do not appear. Entries that show only a call come without a potency. Unmarked numbers belong to inactive results. Calls of active or inactive are those of the source. Calls come from the whole dose curve; as a rule, active = well fitted curve in the direction sought with a large enough effect; inconclusive = small, poorly fitted or top-dose-only effect, or another doubt; inactive = no such curve, though single readings can be large; an effect the other way counts as inactive or inconclusive.
# Legend:
# [1] = target: ATP-dependent 6-phosphofructokinase (Trypanosoma brucei brucei) (UniProt O15648); assay: qHTS Assay to Find Inhibitors of T. brucei phosphofructokinase: hit validation (AID 492961);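 note: luminescence reports ADP formed as PFK phosphorylates fructose-6-phosphate with ATP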
# Sequence of ATP-dependent 6-phosphofructokinase (Trypanosoma brucei brucei) (O15648 whole entry, looked up): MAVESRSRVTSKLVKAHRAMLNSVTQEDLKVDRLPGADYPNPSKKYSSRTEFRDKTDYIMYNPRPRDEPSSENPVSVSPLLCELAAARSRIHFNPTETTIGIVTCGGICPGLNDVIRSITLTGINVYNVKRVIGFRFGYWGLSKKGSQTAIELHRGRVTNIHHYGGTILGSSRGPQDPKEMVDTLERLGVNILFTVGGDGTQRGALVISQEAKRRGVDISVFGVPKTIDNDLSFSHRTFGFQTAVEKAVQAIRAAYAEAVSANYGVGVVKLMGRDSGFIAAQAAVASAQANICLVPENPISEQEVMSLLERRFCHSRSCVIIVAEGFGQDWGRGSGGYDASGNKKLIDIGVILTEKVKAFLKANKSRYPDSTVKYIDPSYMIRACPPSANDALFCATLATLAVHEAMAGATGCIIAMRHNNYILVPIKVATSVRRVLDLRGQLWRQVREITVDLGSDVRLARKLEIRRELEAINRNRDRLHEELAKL
# How it was run: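 Percent activity derived from corrected luminescence, normalized between 0x and 1x enzyme controls, then fitted to concentration-response curves. Conditions: 1.25 nM PFK, 0.1 mM ATP, 0.5 mM F6P, 45 min RT.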
# [2] = qHTS profiling for inhibitors of Plasmodium falciparum proliferation (AID 504749); note: nearly all actives have a fitted effect of over 60% in size; note: potency is the fitted concentration of half-maximal effect; details: P. falciparum in erythrocytes, SYBR Green DNA, 72 h, at 28.7 µM (top of the series)
# How it was run: (§1)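 Quantitative HTS: compounds pinned into medium, infected erythrocytes added (0.3% parasitemia, 2.5% hematocrit), 72 h culture at 37 C under 5% CO2. Saponin/Triton lysis with SYBR Green I, overnight RT, then fluorescence read.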
# 3D7 = assay: as above; details: P. falciparum in erythrocytes, SYBR Green DNA, 72 h; series mostly up to 28.7 µM
# How it was run: as §1
# AA1029 = assay: as above; details: P. falciparum in erythrocytes, SYBR Green DNA, 72 h; series mostly up to 28.7 µM
# How it was run: as §1
# AS120 = assay: as above; details: P. falciparum in erythrocytes, SYBR Green DNA, 72 h; series mostly up to 28.7 µM
# How it was run: as §1
# ATS189 = assay: as above; details: P. falciparum in erythrocytes, SYBR Green DNA, 72 h; series mostly up to 28.7 µM
# How it was run: as §1
# CP185 = assay: as above; details: P. falciparum in erythrocytes, SYBR Green DNA, 72 h; series mostly up to 28.7 µM
# How it was run: as §1
# CP191 = assay: as above; details: P. falciparum in erythrocytes, SYBR Green DNA, 72 h; series mostly up to 28.7 µM
# How it was run: as §1
# CP211 = assay: as above; details: P. falciparum in erythrocytes, SYBR Green DNA, 72 h; series mostly up to 28.7 µM
# How it was run: as §1
# CP217 = assay: as above; details: P. falciparum in erythrocytes, SYBR Green DNA, 72 h; series mostly up to 28.7 µM
# How it was run: as §1
# CP238 = assay: as above; details: P. falciparum in erythrocytes, SYBR Green DNA, 72 h; series mostly up to 28.7 µM
# How it was run: as §1
# CP252 = assay: as above; details: P. falciparum in erythrocytes, SYBR Green DNA, 72 h; series mostly up to 28.7 µM
# How it was run: as §1
# CP262 = assay: as above; details: P. falciparum in erythrocytes, SYBR Green DNA, 72 h; series mostly up to 28.7 µM
# How it was run: as §1
# CP265 = assay: as above; details: P. falciparum in erythrocytes, SYBR Green DNA, 72 h; series mostly up to 28.7 µM
# How it was run: as §1
# CP286 = assay: as above; details: P. falciparum in erythrocytes, SYBR Green DNA, 72 h; series mostly up to 28.7 µM
# How it was run: as §1
# Dd2 = assay: as above; details: P. falciparum in erythrocytes, SYBR Green DNA, 72 h; series mostly up to 28.7 µM
# How it was run: as §1
# FAB9 = assay: as above; details: P. falciparum in erythrocytes, SYBR Green DNA, 72 h; series mostly up to 28.7 µM
# How it was run: as §1
# N140 = assay: as above; details: P. falciparum in erythrocytes, SYBR Green DNA, 72 h; series mostly up to 28.7 µM
# How it was run: as §1
# P94_40 = assay: as above; details: P. falciparum in erythrocytes, SYBR Green DNA, 72 h; series mostly up to 28.7 µM
# How it was run: as §1
# TAB109 = assay: as above; details: P. falciparum in erythrocytes, SYBR Green DNA, 72 h; series mostly up to 28.7 µM
# How it was run: as §1
smiles,measurement,setting,value
C#C[C@@]1(O)CC[C@@H]2[C@H]3CCC4=C/C(=N\O)CC[C@H]4[C@@H]3CC[C@]21CC,Potency,[1],inactive
same,"activity, negative = inhibition",[2]; parasite line A,-13.3%
same,"activity, negative = inhibition",[2]; parasite line B,-2.2%
same,Potency,3D7,inactive
same,Potency,AA1029,inactive
same,Potency,AS120,inactive
same,Potency,ATS189,inactive
same,Potency,CP185,inactive
same,Potency,CP191,inactive
same,Potency,CP211,inactive
same,Potency,CP217,inactive
same,Potency,CP238,inactive
same,Potency,CP252,inactive
same,Potency,CP262,inactive
same,Potency,CP265,inactive
same,Potency,CP286,inactive
same,Potency,Dd2,inactive
same,Potency,FAB9,inactive
same,Potency,N140,inactive
same,Potency,P94_40,inactive
same,Potency,TAB109,inactive
O=C1Oc2ccccc2C(=O)C1C(CC(O)c1ccc(-c2ccc(Br)cc2)cc1)c1ccccc1 (stereo unspecified),Potency,[1],inactive
same,"activity, negative = inhibition",[2]; parasite line A,-67.1%
same,Potency,3D7,inactive
same,Potency,AA1029,inactive
same,Potency,AS120,inactive
same,Potency,CP185,inactive
same,Potency,CP191,inactive
same,Potency,CP211,inactive
same,Potency,CP217,inactive
same,Potency,CP238,inactive
same,Potency,CP252,inactive
same,Potency,CP262,inactive
same,Potency,CP265,inactive
same,Potency,CP286,inactive
same,Potency,Dd2,inactive
same,Potency,FAB9,inactive
same,Potency,N140,inactive
same,Potency,P94_40,inactive
same,Potency,TAB109,inactive
CNC1CCc2cc(OC)c(OC)c(OC)c2-c2ccc(OC)c(=O)cc21 (stereo unspecified),Potency,[1],inactive
same,"activity, negative = inhibition",[2]; parasite line A,-5.32%
same,"activity, negative = inhibition",[2]; parasite line B,0.292%
same,Potency,AA1029,inactive
same,Potency,AS120,inactive
same,Potency,ATS189,inactive
same,Potency,CP185,inactive
same,Potency,CP191,inactive
same,Potency,CP211,inactive
same,Potency,CP217,inactive
same,Potency,CP238,inactive
same,Potency,CP252,inactive
same,Potency,CP262,inactive
same,Potency,CP265,inactive
same,Potency,CP286,inactive
same,Potency,FAB9,inactive
same,Potency,N140,inactive
same,Potency,P94_40,inactive
same,Potency,TAB109,inactive
COc1ccc(C(=O)/C(Br)=C/C(=O)O)cc1,Potency,[1],inactive
same,"activity, negative = inhibition",[2]; parasite line A,-21.1%
same,"activity, negative = inhibition",[2]; parasite line B,-8.61%
same,Potency,AA1029,inactive
same,Potency,ATS189,inactive
same,Potency,CP185,inactive
same,Potency,CP238,inactive
same,Potency,CP252,inactive
same,Potency,CP262,inactive
same,Potency,CP265,inactive
same,Potency,CP286,inactive
same,Potency,Dd2,inactive
same,Potency,FAB9,inactive
same,Potency,N140,inactive
same,Potency,P94_40,inactive
CC1(C)SC2[C@@H](N=CN3CCCCCC3)C(=O)N2[C@H]1C(=O)O (stereo partly specified),Potency,[1],inactive
same,"activity, negative = inhibition",[2]; parasite line A,0.0196%
same,"activity, negative = inhibition",[2]; parasite line B,-13%
same,Potency,3D7,inactive
same,Potency,AA1029,inactive
same,Potency,AS120,inactive
same,Potency,ATS189,inactive
same,Potency,CP185,inactive
same,Potency,CP191,inactive
same,Potency,CP211,inactive
same,Potency,CP217,inactive
same,Potency,CP238,inactive
same,Potency,CP252,inactive
same,Potency,CP262,inactive
same,Potency,CP265,inactive
same,Potency,CP286,inactive
same,Potency,Dd2,inactive
same,Potency,FAB9,inactive
same,Potency,N140,inactive
same,Potency,TAB109,inactive
Nc1nc(Cl)nc2c1ncn2[C@@H]1O[C@H](CO)[C@H](O)C1F (stereo partly specified),Potency,[1],inactive
same,"activity, negative = inhibition",[2]; parasite line A,-2.17%
same,Potency,3D7,inactive
same,Potency,AA1029,inactive
same,Potency,AS120,inactive
same,Potency,ATS189,inactive
same,Potency,CP185,inactive
same,Potency,CP191,inactive
same,Potency,CP211,inactive
same,Potency,CP217,inactive
same,Potency,CP238,inactive
same,Potency,CP252,inactive
same,Potency,CP262,inactive
same,Potency,CP265,inactive
same,Potency,CP286,inactive
same,Potency,Dd2,inactive
same,Potency,FAB9,inactive
same,Potency,N140,inactive
same,Potency,P94_40,inactive
same,Potency,TAB109,inactive
CCN(CC)C(=O)[C@@]1(c2ccccc2)C[C@@H]1CN,Potency,[1],inactive
same,"activity, negative = inhibition",[2]; parasite line A,3.47%
same,"activity, negative = inhibition",[2]; parasite line B,2.1%
same,Potency,3D7,inactive
same,Potency,AA1029,inactive
same,Potency,AS120,inactive
same,Potency,ATS189,inactive
same,Potency,CP185,inactive
same,Potency,CP191,inactive
same,Potency,CP211,inactive
same,Potency,CP217,inactive
same,Potency,CP238,inactive
same,Potency,CP252,inactive
same,Potency,CP262,inactive
same,Potency,CP265,inactive
same,Potency,CP286,inactive
same,Potency,Dd2,inactive
same,Potency,FAB9,inactive
same,Potency,N140,inactive
same,Potency,P94_40,inactive
CCC1OC(=O)C[C@H](O)C(C)[C@@H](O[C@@H]2OC(C)C(O)C(N(C)C)C2O)C(CCN2CC(C)CC(C)C2)CC(C)C(=O)/C=C/C(C)=C\[C@@H]1COC1OC(C)C(O)C(OC)C1OC (stereo partly specified),Potency,[1],inactive
same,"activity, negative = inhibition",[2]; parasite line A,-29.2%
same,Potency,3D7,inactive
same,Potency,CP191,6.31 µM (active)
same,Potency,CP286,5.62 µM (active)
same,Potency,Dd2,3.98 µM (active)
same,Potency,FAB9,inactive
same,Potency,N140,10 µM (active)
same,Potency,TAB109,4.47 µM (active)
CC1(C)O[C@@H]2C[C@H]3[C@@H]4CCC5=CC(=O)C=C[C@]5(C)[C@H]4C(O)C[C@]3(C)[C@]2(C(=O)CO)O1 (stereo partly specified),Potency,[1],inactive
same,"activity, negative = inhibition",[2]; parasite line A,-12.4%
same,"activity, negative = inhibition",[2]; parasite line B,-28%
same,Potency,3D7,inactive
same,Potency,ATS189,inactive
same,Potency,CP185,inactive
same,Potency,CP191,inactive
same,Potency,CP211,inactive
same,Potency,CP217,inactive
same,Potency,CP238,inactive
same,Potency,CP252,inactive
same,Potency,CP262,inactive
same,Potency,CP265,inactive
same,Potency,CP286,inactive
same,Potency,FAB9,inactive
same,Potency,N140,11.2 µM (active)
same,Potency,P94_40,inactive
same,Potency,TAB109,inactive
